The source of these data is PubChem BioAssay AID488794 (Sanford-Burnham Center for Chemical Genomics, 2010).

A word on the inhibition: it is the drop in the measured response relative to a control, in per cent.

About 550 (55%) of roughly 1,000 compounds were called active. Rule as the data show it: active = inhibition above about 50%; inactive = the rest. So high a share suggests a set chosen from earlier hits. The list is a sample of the results.

The nature of the test: NALP3 inhibitors in yeast, repeat test, confirmation, luminescence, single concentration, retest (AID 488794). To be noted: yeast expressing human NALP3, luminescence read-out; at 10 µM; active compounds read high.
Consider `CCCCCCCCCCCCn1ccc(=N)cc1`, for which the inhibition was 82.8% (active).
With `O=C1/C(=C\c2ccc3c(c2)OCO3)N2CCC1CC2`, the inhibition was 35% (inactive).
For the compound `Cc1cc2ccccn2c1C(C[N+](=O)[O-])c1c(F)cccc1Cl` (centres undefined), the inhibition is 23.2% (inactive).
Take `Cc1ccc(-c2nc3ccccc3c(=O)n2-c2ccc(Br)cn2)cc1`: the inhibition is 45.7% (inactive).
